In ChEMBL document CHEMBL1201862, “PubChem BioAssay data set” (2004):
The whole screen tested about 400,000 compounds, of which about 2,100 (0.53%) were called active. Roughly 14% stayed inconclusive and do not appear here. No rule for the calls is given here. For the sample, actives were picked, then their nearest neighbours and some compounds at random.

Each molecule was assayed against Ataxin-2 (Homo sapiens) (UniProt Q99700) (assay: qHTS for Inhibitors of ATXN expression.).
Assay type: functional

Sequence of Ataxin-2 (Homo sapiens) (Q99700 whole entry): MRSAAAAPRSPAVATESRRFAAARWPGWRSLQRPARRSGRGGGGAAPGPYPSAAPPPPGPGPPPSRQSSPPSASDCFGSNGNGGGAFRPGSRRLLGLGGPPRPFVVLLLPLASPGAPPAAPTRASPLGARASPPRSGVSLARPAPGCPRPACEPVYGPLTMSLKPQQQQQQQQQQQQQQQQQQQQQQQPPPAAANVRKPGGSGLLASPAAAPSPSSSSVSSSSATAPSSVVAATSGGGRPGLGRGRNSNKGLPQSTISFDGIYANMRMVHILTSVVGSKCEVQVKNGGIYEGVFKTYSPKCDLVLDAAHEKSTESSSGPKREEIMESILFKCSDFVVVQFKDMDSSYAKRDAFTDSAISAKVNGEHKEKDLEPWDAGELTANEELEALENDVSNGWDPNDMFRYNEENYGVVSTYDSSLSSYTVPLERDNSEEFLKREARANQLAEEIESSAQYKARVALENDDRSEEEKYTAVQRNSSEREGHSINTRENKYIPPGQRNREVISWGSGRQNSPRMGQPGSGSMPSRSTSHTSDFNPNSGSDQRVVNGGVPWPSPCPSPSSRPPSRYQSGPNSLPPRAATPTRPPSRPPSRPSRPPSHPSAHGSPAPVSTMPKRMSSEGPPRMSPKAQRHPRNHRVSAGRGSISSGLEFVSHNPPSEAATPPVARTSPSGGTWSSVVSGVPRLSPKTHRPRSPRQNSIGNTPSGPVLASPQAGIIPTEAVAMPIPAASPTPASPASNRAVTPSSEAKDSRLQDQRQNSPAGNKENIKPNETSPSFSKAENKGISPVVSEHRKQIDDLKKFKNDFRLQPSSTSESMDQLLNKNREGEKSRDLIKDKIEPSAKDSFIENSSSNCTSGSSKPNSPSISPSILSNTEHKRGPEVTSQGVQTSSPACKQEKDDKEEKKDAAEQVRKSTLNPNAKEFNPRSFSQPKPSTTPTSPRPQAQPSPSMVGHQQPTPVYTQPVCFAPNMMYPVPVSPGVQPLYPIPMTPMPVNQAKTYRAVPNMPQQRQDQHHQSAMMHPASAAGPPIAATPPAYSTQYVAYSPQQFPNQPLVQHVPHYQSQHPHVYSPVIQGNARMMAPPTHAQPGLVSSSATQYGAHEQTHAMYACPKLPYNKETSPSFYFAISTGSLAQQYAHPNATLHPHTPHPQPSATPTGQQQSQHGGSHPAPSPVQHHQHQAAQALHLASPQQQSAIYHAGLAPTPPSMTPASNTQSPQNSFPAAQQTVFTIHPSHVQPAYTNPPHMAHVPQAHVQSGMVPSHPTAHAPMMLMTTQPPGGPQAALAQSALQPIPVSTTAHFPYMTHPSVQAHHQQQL

Row | Compound | Potency
1 | CCc1nc2ccc(C(=O)Nc3nnc(C)s3)cc2nc1CC | inactive
2 | CNC(=S)N/N=C/c1c2ccccc2c(Cl)c2ccccc12 | inactive
3 | CCOC(=O)N/N=C/c1cn(CCCOc2ccc(C)cc2)c2ccccc12 | inactive
4 | CN(C)CCCN(C(=O)C1COc2ccccc2O1)c1nc2ccc(F)cc2s1 (stereo not drawn) | inactive
5 | Clc1nc(N2CCOCC2)ncc1Br | inactive
6 | CCOc1ccc(C2C(C#N)=C(N)Oc3cc(O)ccc32)cc1OCC (stereo not drawn) | inactive
7 | Cc1ccc2nc(N3CCN(C(=O)CCC(=O)O)CC3)nc(-c3ccccc3)c2c1 | inactive
8 | CN1/C(=C\C(=O)c2cccc(S(=O)(=O)N3CCCCC3)c2)C(C)(C)c2ccccc21 | inactive
9 | Nc1nc(Sc2ccc([N+](=O)[O-])c3nonc23)c2nc[nH]c2n1 | 22.4 µM (active)
10 | CCOC(=O)c1c(N=C(S)Nc2ccccc2)sc2c1CCN(CC)C2 | inactive
11 | COCc1c(C(=O)N2CCC(N3CCCCC3)CC2)cnn1-c1ncc(C)c(-c2cccs2)n1 | inactive
12 | CC1CCCC(C)N1C(=O)COC(=O)C12CC3CC(CC(Cl)(C3)C1)C2 (stereo not drawn) | inactive
13 | N#Cc1c2ccc(OCC(N)=O)cc2n2ccccc12 | inactive
14 | CCCCC(C(=O)NC(C)c1ccccc1)C(=O)NC(C)c1ccccc1 (stereo not drawn) | inactive
15 | C=CCc1cc(Cl)ccc1OCCCNC(C)C | inactive
16 | Cc1cc(-c2cccs2)c2c(N)c(C(=O)c3ccc4c(c3)OCO4)sc2n1 | inactive
17 | O=C(c1nnsc1[S+]([O-])c1ccc(Cl)cc1)N1CCOCC1 (stereo not drawn) | 20 µM (active)
18 | CC1=CC2C(C(O)CC3(C)C2CC(C)C32OCOC23COCO3)C2(C)CC(C=O)=C(O)C=C12 (stereo not drawn) | 15 µM (active)
19 | Cc1cc(C)nc(SC2CC(=O)N(c3ccc(C)c(C)c3)C2=O)n1 (stereo not drawn) | inactive
20 | CC(=O)Nc1cc(OC(C)=O)c2nonc2c1OC(C)=O | 39.8 µM (active)
21 | COc1cc(/C=N/NC(=O)C(=O)NCc2ccco2)ccc1O | inactive

Row | Compound | Potency
22 | Cn1c2ccccc2c(=O)c2c(=O)n(C3CCCCCC3)c(C3CCCCC3)nc21 | inactive
23 | Cn1c(/C=C(\C#N)C(N)=S)ccc1-c1ccc(Br)cc1 | 11.2 µM (active)
24 | Cc1cc(C)n2nc(SCC(=O)Nc3ccc(F)c(F)c3F)nc2n1 | inactive
25 | COc1cccc(/C=N/NC(=O)c2cnn(-c3ccccc3)c2N)c1 | inactive
26 | CS(=O)(=O)c1nc(-c2ccccc2)cc(-c2ccccc2)c1C#N | 31.6 µM (active)
27 | CSc1ccc(/C=C/c2ccc3cccc(O)c3n2)cc1 | inactive
28 | OCCNc1c2ccccc2nc2ccccc12 | inactive
29 | COc1cc(/C=C(\C#N)c2nc3ccccc3[nH]2)cc(Cl)c1OCc1ccccc1Cl | inactive
30 | Cc1ccc2oc(=O)c(S(=O)(=O)c3ccc(F)cc3)cc2c1 | inactive
31 | COc1ccc(OC)c(/C=C/C(=O)Nc2ccc(C(=O)OCCC(C)C)cc2)c1 | inactive
32 | COc1cc(/C=C(\C#N)c2nc3ccccc3[nH]2)ccc1OCc1ccc(F)cc1 | inactive
33 | COc1cc(C(=O)Nc2nc(-c3ccc(Cl)cc3)c(C)s2)ccc1OCC(=O)Nc1ccc(F)cc1 | 35.5 µM (active)
34 | Cc1ccc(S(=O)(=O)N2CCCC(CCC(=O)NCc3ccccc3F)C2)s1 (stereo not drawn) | inactive
35 | CN(C)/C=N/C(=S)Nc1cc(Cl)cc(Cl)c1 | inactive
36 | CC[n+]1c(C=C2C=CN(C)C=C2)ccc2cc(C)ccc21 | 10 µM (active)
37 | CC/N=c1\scc(C)n1/N=C/c1cc(Br)c(O)c(OC)c1 | inactive
38 | CCOC(=O)C1(Cc2cccc(F)c2)CCN(Cc2cn(CC)nc2C)CC1 | inactive
39 | CC(C)(C)[C@H](N)C(=O)N[C@H]1CCC2C3CC=C4C[C@@H](O)CC[C@]4(C)C3CC[C@@]21C (stereo partly drawn) | 37.7 µM (active)
40 | CC(Nc1nc(-c2ccc(F)cc2)cs1)c1nc2cc(Cl)c(Cl)cc2n1CCCO (stereo not drawn) | 39.8 µM (active)
41 | Clc1ccc(-c2nc(N3CCOCC3)nc3ccccc23)cc1 | inactive
42 | CCCc1c(-c2ccccc2Br)ncn1Cc1ccccc1OC | 31.6 µM (active)

Row | Compound | Potency
43 | O=C(Nc1ccc(N2CCOCC2)c(S(=O)(=O)Nc2cc(Cl)ccc2Cl)c1)c1cccnc1 | inactive
44 | COc1ccc(/C=C/c2nc(C#N)c(N3CCCCC3)o2)cc1OC | inactive
45 | O=C(CCl)N(Cc1cccc([N+](=O)[O-])c1)c1cccc(Cl)c1 | 2.67 µM (active)
46 | O=C(C1CC(=O)N(c2ccc3c(c2)OCCO3)C1)N1CCN(Cc2ccccc2)CC1 (stereo not drawn) | inactive
47 | Cc1ccc2nc3c(cc(C(=O)NCCc4ccccc4)c(=N)n3CCCN3CCOCC3)c(=O)n2c1 | inactive
48 | O=C(CCl)Nc1ccc(Oc2cnc3ccccc3n2)cc1 | 20 µM (active)
49 | Oc1ccccc1C=NN=Cc1c(O)ccc2ccccc12 | inactive
50 | COc1ccc(CNCc2c(O)c(Cl)cc3c(C)c(C)c(=O)oc23)c(OC)c1 | inactive
51 | CN(C)C(=O)COc1ccc2c(-c3ccccc3)cc(=O)oc2c1 | inactive
52 | CCOc1ccc(N(C)S(=O)(=O)c2ccc3ncc(C(=O)NCC(OC)OC)c(O)c3c2)cc1 | inactive
53 | Cc1ccc(NC(=O)COC(=O)[C@H](C)N2C(=O)C3CC=CCC3C2=O)cc1S(=O)(=O)N(C)C (stereo partly drawn) | inactive
54 | COc1ccc(CCNC(=O)CCCn2c(=O)c3ccccc3n(Cc3cccc(Cl)c3)c2=O)cc1OC | 39.8 µM (active)
55 | O=C1NC[C@@H](c2ccccc2)OC(=O)[C@@H](Cc2ccc(F)cc2)CC/C=C/C[C@H]1CC(=O)N(CCO)Cc1ccccc1 | 28.2 µM (active)
56 | CCCCN1C(=O)C2Cc3c([nH]c4ccccc34)CN2C1=S (stereo not drawn) | inactive
57 | O=C(CO)N/N=C/c1c2ccccc2cc2ccccc12 | inactive
58 | OCCC1CN(C2CCN(c3ccccc3F)CC2)CCN1Cc1ccccc1 (stereo not drawn) | inactive
59 | Cn1c(SCC(=O)NCC2CCCO2)ncc(C(=O)Nc2ccc(Cl)cc2)c1=O (stereo not drawn) | 35.5 µM (active)
60 | COc1ccc(C2=CC(c3ccccc3Cl)n3nc(-c4ccc(C)cc4)nc3N2)cc1 (stereo not drawn) | inactive
61 | CCN1CCN(Cc2c(O)ccc3c(C)c(-c4ccccc4)c(=O)oc23)CC1 | inactive
62 | Cc1ccccc1CS(=O)(=O)c1ncc(Cl)c(C(=O)Nc2ccc(F)cc2)n1 | 10 µM (active)
63 | CCOc1ccc2[nH]c3ccc4nonc4c3c2c1 | inactive
